Experiments:
Assay in all cases: growth AUC relative to DMSO control (median of replicates) (fraction); higher = more growth (less inhibition), active = hit call of the paper
Conditions in all cases: 20 µM; 24 h;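 active = AUC reduced over 20% with Padj below 0.05 in at least 2 of 3 replicates; inactive = otherwise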
Akkermansia muciniphila = system: Akkermansia muciniphila
How it was run: (§1)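 In round-bottom 96-well plates sealed with pierced gas-permeable seals, gut bacterial monocultures in mGAM were grown anaerobically at 37 °C from OD600 0.05 with 20 µM compound (1% DMSO). OD600 readings were taken hourly for 24 h, and the minimum OD was set to 0. Area under the growth curve was then normalised to the plate median of solvent-only wells, or to row and column medians on the industrial chemical plate. The value given is the median of three biological replicates grown on separate days.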

Bacteroides caccae = system: Bacteroides caccae
How it was run: as §1

Bacteroides clarus = system: Bacteroides clarus
How it was run: as §1

Bacteroides dorei = system: Bacteroides dorei
How it was run: as §1

Bacteroides stercoris = system: Bacteroides stercoris
How it was run: as §1

[1] = system: Bacteroides thetaiotaomicron
How it was run: as §1

Bacteroides uniformis = system: Bacteroides uniformis
How it was run: as §1

[2] = system: Bifidobacterium longum subsp. longum
How it was run: as §1

Clostridium difficile = system: Clostridium difficile
How it was run: as §1

Collinsella aerofaciens = system: Collinsella aerofaciens
How it was run: as §1

Coprococcus comes = system: Coprococcus comes
How it was run: as §1

Escherichia coli ED1a = system: Escherichia coli ED1a
How it was run: as §1

Escherichia coli IAI1 = system: Escherichia coli IAI1
How it was run: as §1

Eubacterium rectale = system: Eubacterium rectale
How it was run: as §1

[3] = system: Fusobacterium nucleatum subsp. animalis
How it was run: as §1

Lactobacillus gasseri = system: Lactobacillus gasseri
How it was run: as §1

Lactobacillus paracasei = system: Lactobacillus paracasei
How it was run: as §1

Odoribacter splanchnicus = system: Odoribacter splanchnicus
How it was run: as §1

[4] = system: Parabacteroides distasonis
How it was run: as §1

Parabacteroides merdae = system: Parabacteroides merdae
How it was run: as §1

Measured: growth AUC

O=C(O)C(F)(F)C(F)(F)C(F)(F)C(F)(F)C(F)(F)C(F)(F)C(F)(F)C(F)(F)C(F)(F)F
inactive: Akkermansia muciniphila 0.991 | Bacteroides caccae 0.977 | Bacteroides clarus 0.933 | Bacteroides dorei 1.01 | Bacteroides stercoris 0.998 | [1] 1.1 | Bacteroides uniformis 1.02 | [2] 0.939 | Clostridium difficile 0.968 | Collinsella aerofaciens 0.984 | Coprococcus comes 0.991 | Escherichia coli ED1a 1.01 | Escherichia coli IAI1 1.01 | Eubacterium rectale 0.892 | [3] 1.01 | Lactobacillus gasseri 1.01 | Lactobacillus paracasei 1.03 | Odoribacter splanchnicus 0.993 | [4] 0.913 | Parabacteroides merdae 0.97

CC1(C)C(C=C(Cl)Cl)[C@@H]1C(=O)O[C@@H](C#N)c1ccc(F)c(Oc2ccccc2)c1 (stereo not given in full)
inactive: Akkermansia muciniphila 0.998 | Bacteroides caccae 0.986 | Bacteroides clarus 1.01 | Bacteroides dorei 1.01 | Bacteroides stercoris 0.992 | [1] 1 | Bacteroides uniformis 0.976 | [2] 0.983 | Clostridium difficile 0.996 | Collinsella aerofaciens 0.96 | Coprococcus comes 0.984 | Escherichia coli ED1a 0.956 | Escherichia coli IAI1 1 | Eubacterium rectale 1 | [3] 0.878 | Lactobacillus gasseri 0.823 | Lactobacillus paracasei 0.99 | Odoribacter splanchnicus 1.01 | [4] 1.03 | Parabacteroides merdae 0.991

c1ccc2c(c1)cc1ccc3cccc4ccc2c1c34
inactive: Akkermansia muciniphila 1.01 | Bacteroides caccae 0.957 | Bacteroides clarus 0.94 | Bacteroides dorei 0.956 | Bacteroides stercoris 0.978 | [1] 1 | Bacteroides uniformis 0.957 | [2] 1.09 | Clostridium difficile 0.983 | Collinsella aerofaciens 1.03 | Coprococcus comes 1 | Escherichia coli ED1a 1.02 | Escherichia coli IAI1 1 | Eubacterium rectale 0.971 | [3] 0.951 | Lactobacillus gasseri 1.04 | Lactobacillus paracasei 0.967 | Odoribacter splanchnicus 0.932 | [4] 0.994 | Parabacteroides merdae 0.974

CC(C)(C)[C@@H](O)[C@H](Oc1ccc(Cl)cc1)n1cncn1
inactive: Akkermansia muciniphila 1.06 | Bacteroides caccae 0.904 | Bacteroides clarus 1.02 | Bacteroides dorei 0.953 | Bacteroides stercoris 1.25 | [1] 0.948 | Bacteroides uniformis 0.975 | [2] 0.998 | Clostridium difficile 1 | Collinsella aerofaciens 0.988 | Coprococcus comes 0.974 | Escherichia coli ED1a 0.977 | Escherichia coli IAI1 0.999 | Eubacterium rectale 1.08 | [3] 1.05 | Lactobacillus gasseri 1.08 | Lactobacillus paracasei 1.09 | Odoribacter splanchnicus 0.833 | [4] 0.972 | Parabacteroides merdae 1.01

CC1=C(C(=O)Nc2ccccc2)SCCO1
inactive: Akkermansia muciniphila 0.979 | Bacteroides caccae 1.02 | Bacteroides clarus 1 | Bacteroides dorei 0.982 | Bacteroides stercoris 1.21 | [1] 1.04 | Bacteroides uniformis 0.993 | [2] 0.956 | Clostridium difficile 1 | Collinsella aerofaciens 1.03 | Coprococcus comes 0.998 | Escherichia coli ED1a 1 | Escherichia coli IAI1 1.04 | Eubacterium rectale 1.06 | [3] 1.09 | Lactobacillus gasseri 0.993 | Lactobacillus paracasei 1.04 | Odoribacter splanchnicus 0.985 | [4] 1 | Parabacteroides merdae 1.01

c1ccc2c(c1)-c1cccc3cccc-2c13
inactive: Akkermansia muciniphila 0.967 | Bacteroides caccae 0.969 | Bacteroides clarus 0.997 | Bacteroides dorei 0.999 | Bacteroides stercoris 0.98 | [1] 0.963 | Bacteroides uniformis 0.996 | [2] 0.857 | Clostridium difficile 1.02 | Collinsella aerofaciens 0.93 | Coprococcus comes 0.92 | Escherichia coli ED1a 0.941 | Escherichia coli IAI1 1 | Eubacterium rectale 0.91 | [3] 0.954 | Lactobacillus gasseri 1.03 | Lactobacillus paracasei 0.98 | Odoribacter splanchnicus 1 | [4] 0.938 | Parabacteroides merdae 0.935

NC(=S)c1c(Cl)cccc1Cl
inactive: Akkermansia muciniphila 0.917 | Bacteroides caccae 0.943 | Bacteroides clarus 0.97 | Bacteroides dorei 0.935 | Bacteroides stercoris 1.01 | [1] 1.03 | Bacteroides uniformis 0.972 | [2] 1.05 | Clostridium difficile 1.02 | Collinsella aerofaciens 0.962 | Coprococcus comes 1.01 | Escherichia coli ED1a 0.994 | Escherichia coli IAI1 0.979 | Eubacterium rectale 1.22 | [3] 0.822 | Lactobacillus gasseri 0.884 | Lactobacillus paracasei 0.953 | Odoribacter splanchnicus 0.985 | [4] 0.965 | Parabacteroides merdae 0.887

Cc1c(N)cccc1N
inactive: Akkermansia muciniphila 0.946 | Bacteroides caccae 0.969 | Bacteroides clarus 1.04 | Bacteroides dorei 1 | Bacteroides stercoris 1.18 | [1] 0.992 | Bacteroides uniformis 1 | [2] 1 | Clostridium difficile 1 | Collinsella aerofaciens 1.04 | Coprococcus comes 1.01 | Escherichia coli ED1a 0.995 | Escherichia coli IAI1 0.981 | Eubacterium rectale 1.01 | [3] 1.04 | Lactobacillus gasseri 1.01 | Lactobacillus paracasei 0.991 | Odoribacter splanchnicus 0.938 | [4] 0.995 | Parabacteroides merdae 1.01

Reference: the supplement of paper PMC12669032
